From PubChem BioAssay (NCI)
About 83,000 compounds went through this panel and 20% of them were active in at least one assay; those are over-represented in the sample as a whole.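 Compound tested at a single concentration for 48 hours in 96-well plates; a percent growth value below 10 was scored as active.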 A number with no mark means an inactive call. Calls of active or inactive are those of the source.

What was measured:
Experiment in all cases: NCI-60 one-dose screen, 48 h (100 = growth as untreated, 0 = no growth, -100 = all killed)
Details in all cases: 10 µM unless noted
[1] = tested on: NCI-H23 lung
[2] = tested on: NCI-H226 lung
[3] = tested on: NCI-H322M lung
[4] = tested on: HOP-62 NSCLC
[5] = tested on: NCI-H460 lung
[6] = tested on: NCI-H522 lung
[7] = tested on: A549/ATCC NSCLC
[8] = tested on: 786-0 renal
[9] = tested on: COLO 205 colon
[10] = tested on: K-562 leukemia
[11] = tested on: MALME-3M melanoma
[12] = tested on: MDA-MB-231 breast
[13] = tested on: SF-295 CNS
[14] = tested on: SF-539 CNS
[15] = tested on: UACC-257 melanoma
[16] = tested on: M14 melanoma
[17] = tested on: HCT-15 colon
[18] = tested on: DU-145 prostate
[19] = tested on: SF-268 CNS
[20] = tested on: RXF 393 renal

Row | SMILES | growth [1] | growth [2] | growth [3] | growth [4] | growth [5] | growth [6] | growth [7] | growth [8] | growth [9] [%] | growth [10] | growth [11] | growth [12] | growth [13] | growth [14] | growth [15] | growth [16] | growth [17] [%] | growth [18] | growth [19] | growth [20]
1 | CC12CCCCC1C(C(N)=O)C(=O)O2 (stereo not given) | 101% | 118% | 104% | 109% | 110% | 108% | 106% | 101% | 112 | 102% | 120% | 101% | 109% | 112% | 107% | 104% | 106 |  |  | 
2 | Oc1ccccc1/C=N\Nc1ccccc1 | 87.5% | 39.4% | 59.9% | 65.6% | 30.9% | 10.5% | 36.8% | 43.3% | 115 |  | 95% | 26.7% | 19.9% | 3.41% (active) | 95.7% | 39.4% |  | 58.5% | 61.8% | 
3 | COc1ccc(/C=C/C(=O)Nc2cccnc2Nc2ccc(F)cc2)cc1 | 93.6% | 85.5% | 101% | 117% | 108% | 92.5% | 84.6% | 95.6% | 109 |  | 122% | 91.7% | 87.9% | 93.7% | 97.9% | 103% | 102 | 118% | 112% | 102%
4 | CCCCn1c(Cc2ccc(Cl)cc2)nc2cc(OC)c(OC)cc2c1=O | 74.6% | 66.4% | 97.3% | 91.2% | 90.6% | 71.6% | 66.3% | 84.4% |  | 40.3% | 101% | 70.2% | 71.1% | 105% | 55.5% | 79.2% |  | 75.5% | 80% | 90%
5 | O=C1Nc2ccc(F)cc2/C1=C/c1nc(-c2ccc(F)cc2)n2ccccc12 | 104% | 110% | 124% | 96.4% | 99.2% | 108% | 104% | 114% |  | 106% | 91.3% | 80% | 92.1% | 104% | 104% | 83.2% | 105 | 74.1% | 81.3% | 108%
6 | COC(=O)[C@]1(CCSC)N[C@H](c2cn(-c3ccccc3)nc2C)[C@@H]2C(=O)N(c3ccc(C)cc3)C(=O)[C@@H]21 | 100% | 129% | 104% | 99.5% | 104% | 89.6% | 90.5% | 97.1% | 113 |  | 99% | 104% | 97% |  | 102% | 96.6% | 96.7 | 103% | 98.2% | 133%
7 | O=C(Nc1cccc(-n2cc(-c3ccncc3)c(-c3ccc(O)c(Cl)c3)n2)c1)Nc1ccc(Cl)c(C(F)(F)F)c1 | 1.11% (active) | 20.2% | -17.7% (active) | 4.91% (active) | 3.16% (active) | -7.92% (active) | -14.8% (active) | -6.01% (active) |  | 4.8% (active) | -24% (active) | -34.8% (active) | -25.7% (active) | -19.3% (active) | -19.5% (active) | -34% (active) | 17.3 | 4.68% (active) | 3.1% (active) | -21% (active)
8 | Cc1nn(-c2ccccc2)c2ncc3c(c12)C(=O)N(Cc1ccccc1)C3=O | 63.9% | -14.2% (active) | 58.6% | 1.26% (active) | 4.79% (active) | 59.9% | 13.9% | -4.88% (active) | 32.9 |  | 72% | 14.3% | 1.19% (active) |  | 94.3% | 68.7% | 86.3 | 98.9% | 81.3% | 68%
9 | Cc1nn(-c2ccc(Cl)cc2)c2nc3c(nc12)c(=O)oc1ccccc13 | 100% | 128% | 116% | 107% | 109% | 101% | 95.4% | 98.1% | 123 |  | 108% | 110% | 92.7% |  | 104% | 107% | 103 | 118% | 104% | 136%
10 | OC(CCC(O)(c1ccccc1)c1ccccc1)(c1ccccc1)c1ccccc1 | 80% | 86.6% | 102% | 114% | 19.9% | 89.8% | 68.7% | 105% | 103 | 5.52% (active) | 100% | 81.5% | 65.1% | 115% | 82.8% | 96.1% | 100 |  |  | 80%
11 | Cc1cc(C)c(OC(=O)CSc2nc3ccccc3c(=O)n2CCc2ccccc2)cc1C | 101% | 84.8% | 89.3% | 104% | 74.1% | 98% | 91.9% | 105% | 96 |  |  | 80.1% | 87.3% | 97.3% | 103% | 102% | 52.7 | 110% | 97.1% | 
12 | O=C1c2ccccc2-c2c1nc1ccccc1[n+]2[O-] | 102% | 106% | 97% | 102% | 102% | 93.1% | 108% | 103% | 111 |  | 90.2% | 108% | 108% | 101% | 107% | 97.9% |  | 108% | 98.2% | 
13 | COc1cc(OC)c2sc(-c3ccc(-n4cncc4-c4ccc(N)cc4)cc3)nc2c1 | 101% | 98.7% | 84.7% | 110% | 78.7% | 84.8% | 60% | 71.8% |  | 59.9% | 84.4% | 87.3% | 48.1% | 84.6% | 69.8% | 76.4% |  | 80.3% | 74.5% | 81.5%
14 | COC(=O)[C@]1(C(C)C)N[C@H](c2cn(-c3ccccc3)nc2-c2ccccc2)[C@@H]2C(=O)N(c3ccc(Cl)cc3)C(=O)[C@@H]21 | 92.9% | 105% | 99.1% | 95.7% | 105% | 81.4% | 101% | 81.9% | 106 |  | 107% | 105% | 106% |  | 107% | 87.6% | 96 | 111% | 90.8% | 113%
15 | S=C(Nc1ccc(C2=NCCN2)cc1)Nc1ccc(C2=NCCN2)cc1 | 82.7% | 86.8% | 117% | 99.6% | 106% | 97.2% | 99.9% | 98.2% |  | 91.4% | 111% | 113% | 96.7% | 93.4% | 93.8% | 94.5% | 101 | 107% | 120% | 101%
16 | Cc1nn(-c2ccc(Cl)cc2)c2nc3c(nc12)C(=O)c1ccccc1-3 | 61.7% | 32.5% | 63.1% | 51.7% | 12.6% | 60.7% | 55.8% | 56.8% | 95.2 |  | 84.7% | 52.7% | 36.4% |  | 91.5% | 70.5% | 98.5 | 77.8% | 72.4% | 45.4%
17 | S=C(c1ccccc1)N1CCN(c2cccc(Cl)c2)CC1 | 101% | 99.3% | 104% | 102% | 111% | 87.5% | 87.8% | 107% | 100 | 54.8% | 97.4% | 105% | 82.9% | 105% | 103% | 113% |  |  |  | 108%
